# Measurements from PubChem BioAssay (NCATS).
# Inconclusive results are not listed. Unmarked numbers belong to inactive results. The source made the active and inactive calls. Calls come from the whole dose curve; as a rule, active = well fitted cell-killing curve with a large enough effect; inconclusive = small, poorly fitted or top-dose-only effect; inactive = flat fitted curve, though single readings scatter.
# Assay: MultiTox-Fluor Cytotoxicity Assay - LYMP1-001 - Live Cells (AID 947);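 for activity change, negative = cytotoxicity: 0% = DMSO only and full inhibition = tetraoctylammonium bromide control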
# Conditions: LYMP1-001 lymphoblastoid cells, live-cell protease fluorescence viability; series mostly up to 92.2 µM; activity change, negative = cytotoxicity: at the top concentration
# From the text: NIH Chemical Genomics Center [NCGC]
# NIH Molecular Libraries Screening Centers Network [MLSCN]
# National Institutes of Environmental Health Sciences [NIEHS]
# National Toxicology Program [NTP]
# We have developed a 1536-well cell-based assay for quantitative high throughput screening (qHTS) against a number of cell lines to determine in vitro cytotoxicity of small molecules. This particular assay uses a human lymphoblastoid cell line (LYMP1-001) purchased from Coriell Institute.
# NCGC Assay Protocol Summary:
# The MultiTox-Fluor Cytotoxicity Assay (Promega) is a homogeneous method to simultaneously measure the relative number of live and dead cells in culture by detecting changes in cell membrane integrity. There are two fluorogenic peptide substrates in the assay reagent. Viable cells are determined when the cell-permeant substrate (GF-AFC) enters the cell and is cleaved by protease from live cells resulting in liberated fluorophore. This live-cell protease activity restricted to viable cells is proportional to cell number. The dead cells are determined by using fluorogenic cell-impermeant peptide substrate (bis-AAF-R110) which cleaved by dead cell proteases leaking from damaged cell membrane.
# Using the MultiTox-Fluor Cytotoxicity Assay, the relative number of live cells was measured in the lymphoblastoid cell line with complete culture medium following compound treatment for 16 hours. The assay was performed in opaque black Kalypsys 1536-well plates. In the screen, tetraoctylammonium bromide was used as positive control. Library compounds were measured for their ability to cause acute toxicity in the cell line, as reflected by a decrease in live cell protease activity, in a concentration-dependent manner. […] AC50 values were determined from concentration-response data modeled with the standard Hill equation.
# qHTS protocol for MultiTox-Fluor Cytotoxicity assay
# [Step] [Parameter] [Value] [Description]
# 1. Reagent; 5 uL; 2500 lymphoblastoid cells/well
# 2. Time; 5 hr; 37 C incubation
# 4. Controls; 23 nL; Tetraoctylammonium bromide 6.4pM to 92 uM
# 5. Time; 16 hr; 37 C incubation
# 6. Reagent; 5 uL; MuliTox-Fluor Assay reagent
# 7. Time; 60 min; Room Temperature
# 8. Detection; live-cell fluorescence (Ex/Em=405/510); EnVision plate reader
# Keywords: cell viability, cytotoxicity, lymphoblastoid cell line, fluorescence, NTPHTS, NTPHTS_NCGC, NIEHS, EPA, DSSTox, MLSMR, MLSCN, NIH Roadmap, qHTS, NCGC
# Potency is the fitted concentration of half-maximal effect.
SMILES,"activity change, negative = cytotoxicity",Potency
O=[N+]([O-])c1ccccc1,8.29%,
Oc1cc(Cl)c(Cl)cc1Cl,-9.27%,
O=CC=O,9.86%,
CC(C)Nc1ccc(Nc2ccccc2)cc1,,31.6 µM (active)
C=CCN=C=S,-19.5%,
[O]=[Cd],-19.4%,
COc1ccc2c(c1OC)C(=O)OC2C1c2cc3c(cc2CCN1C)OCO3 (centres undefined),-20.5%,
C[C@H]1CCC[C@H](O)CCCCCc2cc(O)cc(O)c2C(=O)O1,-25.4%,
O=C1C2CC=CCC2C(=O)N1SC(Cl)(Cl)Cl (centres undefined),,12.6 µM (active)
O=C/C=C/c1ccccc1,,inactive
[O]=[Cr](=[O])([OH])[O][Cr](=[O])(=[O])[OH],,inactive
NNC(N)=O,5.09%,
ClC(Cl)(Cl)Cl,,inactive
O=[N+]([O-])c1ccc(F)c([N+](=O)[O-])c1,-6.17%,
O=C1CCO1,8.48%,
C[C@H]1CC[C@@H]2[C@@H](C)[C@H]3[C@H](C[C@H]4[C@@H]5CC=C6CC(O[C@@H]7O[C@H](CO)[C@H](O)[C@H](O[C@@H]8O[C@H](CO)[C@@H](O)[C@H](O)[C@H]8O)[C@H]7O[C@H]7O[C@@H](C)[C@H](O)[C@@H](O)[C@H]7O)CC[C@]6(C)[C@H]5CC[C@]34C)N2C1 (some centres undefined),,31.6 µM (active)
C[C@]12CCC(=O)C[C@@H]1CC[C@@H]1[C@@H]2CC[C@]2(C)[C@@H](O)CC[C@@H]12,-3.54%,
O=C(O)C(Cl)(Cl)Cl,,inactive
CCCCCCCCOC(=O)c1ccccc1C(=O)OCCCCCCCC,11.7%,
ClC=C(Cl)Cl,-0.445%,
O=Cc1ccco1,7.27%,
COC1=CC(=O)O[C@@H](/C=C/c2ccccc2)C1,1.78%,
S=C=S,10.9%,
[Cl-].[Cl-].[Hg+2],,31.6 µM (active)
O=C1C=CC(=O)C=C1,-14%,
CC(C)(C)c1cc(O)ccc1O,,inactive
Clc1ccccc1Cl,10.5%,
CCCCCl,-1.86%,
CCOC(=O)c1ccccc1C(=O)OCC,14%,
